These results are taken from PubChem BioAssay (NCI).

The panel holds about 79,000 compounds, 15% with a hit somewhere; the sample as a whole holds those more often. Values without a mark were called inactive. Active and inactive are the calls of the source. No stated cut-off is given here; in the data, active means growth inhibition above about 70%; inactive means the rest.

Test [1] can be described thus: NCI Yeast Anticancer Drug Screen. Data for the rad50 strain (AID 155).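 Further: 0% = growth of vehicle-only cultures of the same strain.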 The conditions noted are these: S. cerevisiae rad50 strain growth inhibition, stronger effect = higher value. In outline:
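Cells are treated with compound, grown, and their growth is then scored against vehicle-only cultures of the same repair-deficient yeast strain.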

A short description of test [2]: NCI Yeast Anticancer Drug Screen. Data for the mec2-1 strain (AID 157). The conditions noted are these: S. cerevisiae mec2-1 strain, stronger effect = higher value. In a few lines:
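Growth inhibition is read against vehicle-treated controls after compound exposure of the mec2-1 yeast strain, which is defective in DNA damage repair or cell cycle control.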

Test [3] in a line: NCI Yeast Anticancer Drug Screen. Data for the sgs1 mgt1 strain (AID 161).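 Further: 0% = growth of cultures given vehicle only.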 The conditions noted are these: S. cerevisiae sgs1 mgt1 strain, stronger effect = higher value. In outline:
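Compounds are added to genetically altered yeast, and growth is compared with cultures given vehicle alone to give percent inhibition.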

A short description of test [4]: NCI Yeast Anticancer Drug Screen. Data for the cln2 rad14 strain (AID 165).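 Further: 0% = growth equal to vehicle treated cultures.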 The conditions noted are these: S. cerevisiae cln2 rad14 strain, stronger effect = higher value. In outline:
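Growth inhibition, relative to vehicle-treated controls, is the read-out. The test organism is a yeast strain with defined genetic alterations, cln2 rad14.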

A short description of test [5]: NCI Yeast Anticancer Drug Screen. Data for the bub3 strain (AID 167). The conditions noted are these: S. cerevisiae bub3 mutant strain, stronger effect = higher value. In outline: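 Part of a panel of yeast mutants defective in DNA damage repair or cell cycle regulation. Each strain is grown with compound, and inhibition is calculated relative to solvent-treated cultures.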

A short description of test [6]: NCI Yeast Anticancer Drug Screen. Data for the mlh1 rad18 strain (AID 175). To be noted: S. cerevisiae mlh1 rad18 strain growth inhibition, stronger effect = higher value. In outline: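 Cells of a genetically altered yeast strain, deficient in DNA damage repair, were treated with compound. Their growth was then compared with that of vehicle-treated cultures to give inhibition.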

Where [7] appears, read: at 5.0 µM (retest, dose inferred, filed as 0.5).
Setting [8] is: at 50.0 µM (retest, dose inferred, filed as 5.0).

Turning to `Nc1c(-c2ccc(Cl)cc2)[n+]([O-])c2ccccc2[n+]1[O-]`, the growth inhibition in test [1] (setting [7]) was -16%; in test [1] (setting [8]) it was 4%; in test [1] (at 50.0 µM), 19.2%; in test [2] (setting [7]) it was -8%; in test [2] (setting [8]), -10%; in test [2] (at 50.0 µM) it was 13.2%. Moreover, the growth inhibition in test [3] (setting [7]) was 1%; in test [3] (setting [8]), -10%; in test [3] (at 50.0 µM) it was 34.4%; in test [4] (setting [7]) it was 24%; in test [4] (setting [8]) it was 11%; in test [4] (at 50.0 µM) it was 47.7%. For the same compound, the growth inhibition in test [5] (setting [7]) is -3%; in test [5] (setting [8]) it was 11%; in test [5] (at 50.0 µM), 8.45%; in test [6] (setting [7]) it was 15%; in test [6] (setting [8]) it was 6%; in test [6] (at 50.0 µM), 37.2%.

Consider `ICCCCSc1cc(-c2ccccc2)[o+]c2ccccc12`, for which the growth inhibition in test [1] (setting [7]) was 23%; in test [1] (setting [8]) it was 92% (active); in test [1] (at 50.0 µM), 93% (active); in test [2] (setting [7]), 10%; in test [2] (setting [8]), 51%; in test [2] (at 50.0 µM), 72.2% (active). The growth inhibition in test [3] (setting [7]) was 19%; in test [3] (setting [8]), 75% (active); in test [3] (at 50.0 µM), 75.2% (active); in test [4] (setting [7]) it was 1%; in test [4] (setting [8]) it was 49%; in test [4] (at 50.0 µM), 24.3%. Further, the growth inhibition was 7% in test [5] (setting [7]); 85% (active) in test [5] (setting [8]); 75.4% (active) in test [5] (at 50.0 µM); 11% in test [6] (setting [7]); 71% (active) in test [6] (setting [8]); 88.8% (active) in test [6] (at 50.0 µM).

On to `O=[N+]([O-])c1ccc(Cl)c(C(Nc2nncs2)Nc2nncs2)c1`, for which the growth inhibition is -2% in test [1] (setting [7]); 91% (active) in test [1] (setting [8]); 49.1% in test [1] (at 50.0 µM); 2% in test [2] (setting [7]); 70% (active) in test [2] (setting [8]); 23.9% in test [2] (at 50.0 µM). Also, the growth inhibition in test [3] (setting [7]) was -3%; in test [3] (setting [8]), 61%; in test [3] (at 50.0 µM) it was 61.7%; in test [4] (setting [7]) it was 18%; in test [4] (setting [8]) it was 84% (active); in test [4] (at 50.0 µM), 36.3%. Moreover, the growth inhibition was -5% in test [5] (setting [7]); 92% (active) in test [5] (setting [8]); 20.4% in test [5] (at 50.0 µM); -13% in test [6] (setting [7]); 84% (active) in test [6] (setting [8]); 51.8% in test [6] (at 50.0 µM).

On to `CCc1cccc(C)c1NC(=O)/C(Cl)=C(\Cl)C(=O)O`, for which the growth inhibition in test [1] (setting [7]) is 67%; in test [1] (setting [8]), 99% (active); in test [1] (at 50.0 µM) it was 99.4% (active); in test [2] (setting [7]), 65%; in test [2] (setting [8]) it was 100% (active); in test [2] (at 50.0 µM), 99.5% (active). Moreover, the growth inhibition is 67% in test [3] (setting [7]); 100% (active) in test [3] (setting [8]); 99.7% (active) in test [3] (at 50.0 µM); 54% in test [4] (setting [7]); 99% (active) in test [4] (setting [8]); 99.1% (active) in test [4] (at 50.0 µM). Moreover, the growth inhibition in test [5] (setting [7]) is 94% (active); in test [5] (setting [8]), 100% (active); in test [5] (at 50.0 µM) it was 99.5% (active); in test [6] (setting [7]), 53%; in test [6] (setting [8]), 100% (active); in test [6] (at 50.0 µM), 99.4% (active).

In the case of `CCOP(=O)(OCC)/C(C#N)=C/c1coc2cc(C)cc(C)c2c1=O`, the growth inhibition in test [1] (setting [7]) was 19%; in test [1] (setting [8]), 99% (active); in test [1] (at 50.0 µM), 86.7% (active); in test [2] (setting [7]), -7%; in test [2] (setting [8]) it was 100% (active); in test [2] (at 50.0 µM), 91.9% (active). The growth inhibition in test [3] (setting [7]) is -10%; in test [3] (setting [8]), 99% (active); in test [3] (at 50.0 µM), 78% (active); in test [4] (setting [7]), 0%; in test [4] (setting [8]), 99% (active); in test [4] (at 50.0 µM), 59%. Besides, the growth inhibition in test [5] (setting [7]) was -9%; in test [5] (setting [8]), 98% (active); in test [5] (at 50.0 µM), 87.2% (active); in test [6] (setting [7]), 26%; in test [6] (setting [8]) it was 99% (active); in test [6] (at 50.0 µM) it was 82.2% (active).

In the case of `c1ccc2c3[nH]c(c2c1)=Nc1ccc(cc1)-c1nc2ccc(cc2o1)N=c1[nH]c(c2ccccc12)=Nc1ccc2nc(oc2c1)-c1ccc(cc1)N=3`, the growth inhibition is 28% in test [1] (setting [7]); 94% (active) in test [1] (setting [8]); 78.2% (active) in test [1] (at 50.0 µM); 18% in test [2] (setting [7]); 93% (active) in test [2] (setting [8]); 84.8% (active) in test [2] (at 50.0 µM). Further, the growth inhibition is 30% in test [3] (setting [7]); 94% (active) in test [3] (setting [8]); 82.7% (active) in test [3] (at 50.0 µM); 17% in test [4] (setting [7]); 81% (active) in test [4] (setting [8]); 84% (active) in test [4] (at 50.0 µM). The growth inhibition in test [5] (setting [7]) was 31%; in test [5] (setting [8]), 95% (active); in test [5] (at 50.0 µM), 77% (active); in test [6] (setting [7]) it was 50%; in test [6] (setting [8]) it was 93% (active); in test [6] (at 50.0 µM), 88.6% (active).

On to `OC(C/C(CNNc1ccccc1)=N/Nc1ccccc1)(C(F)(F)F)C(F)(F)F`, for which the growth inhibition in test [1] (setting [7]) was 6%; in test [1] (setting [8]), -9%; in test [1] (at 50.0 µM), 71.2% (active); in test [2] (setting [7]), -2%; in test [2] (setting [8]) it was 76% (active); in test [2] (at 50.0 µM) it was 83.8% (active). Further, the growth inhibition was -6% in test [3] (setting [7]); 5% in test [3] (setting [8]); 69.2% in test [3] (at 50.0 µM); 2% in test [4] (setting [7]); 75% (active) in test [4] (setting [8]); 55.4% in test [4] (at 50.0 µM). For the same compound, the growth inhibition was -1% in test [5] (setting [7]); 59% in test [5] (setting [8]); 74.6% (active) in test [5] (at 50.0 µM); 14% in test [6] (setting [7]); 78% (active) in test [6] (setting [8]); 89% (active) in test [6] (at 50.0 µM).

Consider `COC12C=CC(CC1)c1c2c(O)c2ncccc2c1O` (stereo not given), for which the growth inhibition was -4% in test [1] (setting [7]); 67% in test [1] (setting [8]); 78.6% (active) in test [1] (at 50.0 µM); -3% in test [2] (setting [7]); 40% in test [2] (setting [8]); 34.9% in test [2] (at 50.0 µM). Further, the growth inhibition was -5% in test [3] (setting [7]); 47% in test [3] (setting [8]); 72.5% (active) in test [3] (at 50.0 µM); -4% in test [4] (setting [7]); 23% in test [4] (setting [8]); 21.9% in test [4] (at 50.0 µM). Moreover, the growth inhibition in test [5] (setting [7]) is 3%; in test [5] (setting [8]), 77% (active); in test [5] (at 50.0 µM), 90.3% (active); in test [6] (setting [7]), -6%; in test [6] (setting [8]) it was 52%; in test [6] (at 50.0 µM), 48.3%.

Take `CC1(C)CC(=O)C(/C=N/c2nc(-c3cccc([N+](=O)[O-])c3)cs2)=C(O)C1`: the growth inhibition in test [1] (setting [7]) is 17%; in test [1] (setting [8]) it was 99% (active); in test [1] (at 50.0 µM), 99% (active); in test [2] (setting [7]), 15%; in test [2] (setting [8]), 99% (active); in test [2] (at 50.0 µM), 99% (active). Further, the growth inhibition is 5% in test [3] (setting [7]); 99% (active) in test [3] (setting [8]); 99% (active) in test [3] (at 50.0 µM); -7% in test [4] (setting [7]); 99% (active) in test [4] (setting [8]); 98.5% (active) in test [4] (at 50.0 µM). Further, the growth inhibition is 20% in test [5] (setting [7]); 99% (active) in test [5] (setting [8]); 99.1% (active) in test [5] (at 50.0 µM); 14% in test [6] (setting [7]); 99% (active) in test [6] (setting [8]); 99% (active) in test [6] (at 50.0 µM).

For `S=C(N/N=C1/CCCC/C1=N/NC(=S)N1CCOCC1)N1CCOCC1`, the growth inhibition in test [1] (setting [7]) was 38%; in test [1] (setting [8]), 96% (active); in test [1] (at 50.0 µM), 90.1% (active); in test [2] (setting [7]), 33%; in test [2] (setting [8]) it was 99% (active); in test [2] (at 50.0 µM), 93.7% (active). For the same compound, the growth inhibition in test [3] (setting [7]) is 40%; in test [3] (setting [8]) it was 99% (active); in test [3] (at 50.0 µM) it was 91.4% (active); in test [4] (setting [7]), 32%; in test [4] (setting [8]), 98% (active); in test [4] (at 50.0 µM) it was 91.2% (active). Moreover, the growth inhibition is 51% in test [5] (setting [7]); 99% (active) in test [5] (setting [8]); 91% (active) in test [5] (at 50.0 µM); 41% in test [6] (setting [7]); 97% (active) in test [6] (setting [8]); 91.2% (active) in test [6] (at 50.0 µM).
